This note sets out measurements from PubChem BioAssay (NCATS).

Inconclusive results are not listed. The source made the active and inactive calls. Calls follow the shape of the dose curve; as a rule, active = well fitted inhibition curve with a large enough effect; inconclusive = small, poorly fitted or top-dose-only effect; inactive = flat fitted curve, though single readings scatter.
% is scaled to controls: 0 for no effect and ±100 for the full control effect.

The assay deals with Calcium and integrin-binding protein 1 (Homo sapiens) (UniProt Q99828). The experiment in a line: Primary qHTS for Identification of Calcium Integrin Binding Protein 1 (CIB1) Competitor (AID 1508620).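 Also: GST tagged CIB1 binding a fluorescein labelled alphaIIb integrin peptide tracer; top concentration of the series differs between compounds.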 Conditions: CIB1-GST / FITC-alphaIIb peptide fluorescence polarization; series mostly up to 114 µM; activity change, negative = inhibition: at the top concentration. In a few lines: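 Fluorescence polarization competition: CIB1-GST (1 uM final) preincubated with compound 15 min at room temperature, then FITC-labeled alphaIIb peptide (100 nM final) added for another 15 min. Polarization read at Ex 480/Em 540.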
Calcium and integrin-binding protein 1 (Homo sapiens), sequence (Q99828 whole entry, looked up): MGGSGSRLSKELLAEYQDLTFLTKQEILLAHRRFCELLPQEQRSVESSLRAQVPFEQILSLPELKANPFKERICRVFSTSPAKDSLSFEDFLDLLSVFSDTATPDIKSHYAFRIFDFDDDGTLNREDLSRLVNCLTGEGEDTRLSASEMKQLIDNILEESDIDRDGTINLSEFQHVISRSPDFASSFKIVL
Background: qHTS replaces the single test concentration by a dilution series.
Regarding `CC(=O)Nc1sc2c(c1-c1cccnc1)CCNC2`, the “activity change, negative = inhibition” value is 7.05% (inactive).

Consider `COc1ccccc1C1=Nn2c(nnc2-c2ccccc2C)SC1`, for which the Potency result was “inactive”.

`COc1ccc(C(=O)N(Cc2ccco2)Cc2ccco2)c(O)c1`: the “activity change, negative = inhibition” value was -13.2% (inactive).

Consider `CC(C)(C)n1cnc2cc(C(=O)N3CCCCC3)ccc21`, for which the “activity change, negative = inhibition” value was 8.77% (inactive).

Take `CC(C)(C)NC(=O)Nc1nnc(-c2ccncc2)s1`: the “activity change, negative = inhibition” value is -3.34% (inactive).

As for `Cc1cccc(-n2cnc3cc(C(=O)N4CCC(C#N)CC4)ccc32)c1`, the “activity change, negative = inhibition” value is -0.663% (inactive).

On to `Cc1ccc(S(=O)(=O)N(C)c2cccc3cccnc23)cc1`, for which the “activity change, negative = inhibition” value was 2.24% (inactive).

Take `CNc1oc(-c2ccc(F)cc2)nc1C#N`: the “activity change, negative = inhibition” value is -0.387% (inactive).

As for `COC(=O)c1ccccc1NC(=O)c1ccccc1OC(F)F`, the “activity change, negative = inhibition” value is -0.0702% (inactive).

On to `O=C1CCc2cc(Cl)c(S(=O)(=O)Nc3ccc(Cl)c(Cl)c3)cc2N1`, for which the “activity change, negative = inhibition” value was -12.7% (inactive).

As to `O=S(=O)(Nc1cc(O)cc2cccnc12)c1ccc(Br)s1`, the “activity change, negative = inhibition” value was -23% (inactive).

On to `CC(=O)c1ccc(N2CCN(S(=O)(=O)c3ccc4c(c3)CC(=O)N4)CC2)cc1`, for which the “activity change, negative = inhibition” value is 9.77% [at 228 µM] (inactive).

Consider `N#Cc1ccc(-c2ccc(CNc3ccc(N4CCOCC4)cc3)cn2)cc1`, for which the “activity change, negative = inhibition” value was -9.84% (inactive).

Turning to `C(=C/c1cccs1)/c1ccncc1`, the “activity change, negative = inhibition” value was -0.322% (inactive).

For the compound `O=C(CCCc1ccccc1)NC(c1ccco1)c1cc(Cl)c2cccnc2c1O` (stereo not given), the “activity change, negative = inhibition” value is -11.4% (inactive).

As to `COc1ccccc1-c1nnc(SCC#CCOC(=O)c2ccc(F)cc2)o1`, the “activity change, negative = inhibition” value is 5.02% (inactive).

Turning to `FC(F)(F)c1cccc(-c2nc(NCc3ccc(-c4cccnc4)cc3)c3ccccc3n2)c1`, the “activity change, negative = inhibition” value was 5.81% (inactive).

Regarding `O=S(=O)(Nc1ccccc1)c1ccc(O)c2ncccc12`, the “activity change, negative = inhibition” value is -4.49% (inactive).

For the compound `N#Cc1ccc(NC(=O)Nc2nnc(-c3ccncc3)s2)c(Cl)c1`, the “activity change, negative = inhibition” value was 7.97% (inactive).

As for `COc1cccc(-c2ccc3ncnc(NCc4cccc(F)c4)c3c2)c1`, the “activity change, negative = inhibition” value is 3.98% (inactive).

Take `COc1ccc(C2c3c(ncn(Cc4ccccc4)c3=N)Oc3ccc4ccccc4c32)cc1OC` (stereo not given): the “activity change, negative = inhibition” value was 2.88% (inactive).

Consider `Cc1occc1-c1ccc2ncnc(NCc3ncc[nH]3)c2c1`, for which the “activity change, negative = inhibition” value was -2.18% (inactive).

For the compound `Fc1ccccc1N1CCN(c2nc(-c3cccs3)nc3ccccc23)CC1`, the “activity change, negative = inhibition” value was -1.98% (inactive).

With `O=C1CCCC2=C1C(c1[nH]ncc1Cl)N=C(Nc1nccs1)N2` (stereo not given), the “activity change, negative = inhibition” value was -7.13% (inactive).

For the compound `Fc1cc(Nc2nc(-c3ccncc3)nc3ccccc23)ccc1-c1ccnc(C(F)(F)F)c1`, the “activity change, negative = inhibition” value is 8.08% (inactive).

As for `Cc1c(P(=S)(c2ccccc2)c2ccccc2)[n+]2ccccc2n1CCCCCc1ccccc1`, the “activity change, negative = inhibition” value is -9.46% (inactive).

With `C/C(=C\c1ccsc1)C1Nc2cccc3cccc(c23)N1`, the “activity change, negative = inhibition” value was -2.25% (inactive).

`Cc1cc(C)nc(NC(=S)N2CCN(c3noc4ccccc34)CC2)c1`: the “activity change, negative = inhibition” value was -3.73% (inactive).

`O=C(c1ccccc1)N1CCN(c2nc(-c3cccs3)nc3ccccc23)CC1`: the “activity change, negative = inhibition” value is 3.74% (inactive).

Turning to `O=C1c2ccccc2C(=O)N1c1cccc(Cl)c1`, the “activity change, negative = inhibition” value was 0.117% (inactive).

With `NC(=O)c1ccc(-c2noc(-c3ccccc3F)n2)cc1`, the “activity change, negative = inhibition” value was 1.67% (inactive).

For the compound `NC(=O)C1CCN(c2nc(-c3ccc4c(c3)OCCO4)cs2)CC1`, the “activity change, negative = inhibition” value is 1.22% (inactive).

Turning to `Cc1ccc(NS(=O)(=O)c2cccc(Cl)c2)cc1C`, the “activity change, negative = inhibition” value is 6.33% (inactive).

On to `Oc1ccc(CNc2ccc(C(F)(F)F)cc2Cl)c2cccnc12`, for which the “activity change, negative = inhibition” value was -2.74% (inactive).

Consider `N#Cc1c(-c2ccc(F)c(Br)c2)no[n+]1[O-]`, for which the “activity change, negative = inhibition” value was -14.7% (inactive).

As to `Cc1cc(N[S+](=O)([O-])c2ccc(NC(=O)Cc3ccc(F)c(C)c3)cc2)no1`, the “activity change, negative = inhibition” value was -12.6% (inactive).

With `COc1ccc(-n2c(C)c(C(C)=O)c3ccccc32)cc1`, the Potency entry is “inactive”.

For `CC(=O)Nc1sc2c(c1C(O)c1nc3ccccc3s1)CCN(C(C)C)C2` (stereo not given), the “activity change, negative = inhibition” value was -1.12% (inactive).

`COc1ccc(Cn2ncc3c4sc(C)cc4n(C)c3c2=O)cc1`: the “activity change, negative = inhibition” value was 0.153% (inactive).

As for `O=C(O)c1ccc2c(c1)C(=O)N([C@H](Cc1c3ccccc3cc3ccccc13)C(=O)O)C2=O`, the “activity change, negative = inhibition” value was -2.03% (inactive).
